High-throughput results: PubChem, The Scripps Research Institute Molecular Screening Center
An excerpt weighted towards active compounds, which were near 2.3% of everything screened.
M1 PAM – potentiates human M1 receptor response to acetylcholine; 0.088% of 360,000 active; AID 588819; activation, % at 3 µM; CHO-K1 hM1, Fluo-8 calcium fluorescence, ACh EC20; 0% = ACh EC20, 100% = maximal ACh; P11229; in the data active = activation above about 19%, passing the limit was not always enough
Target sequence (P11229 whole entry, looked up): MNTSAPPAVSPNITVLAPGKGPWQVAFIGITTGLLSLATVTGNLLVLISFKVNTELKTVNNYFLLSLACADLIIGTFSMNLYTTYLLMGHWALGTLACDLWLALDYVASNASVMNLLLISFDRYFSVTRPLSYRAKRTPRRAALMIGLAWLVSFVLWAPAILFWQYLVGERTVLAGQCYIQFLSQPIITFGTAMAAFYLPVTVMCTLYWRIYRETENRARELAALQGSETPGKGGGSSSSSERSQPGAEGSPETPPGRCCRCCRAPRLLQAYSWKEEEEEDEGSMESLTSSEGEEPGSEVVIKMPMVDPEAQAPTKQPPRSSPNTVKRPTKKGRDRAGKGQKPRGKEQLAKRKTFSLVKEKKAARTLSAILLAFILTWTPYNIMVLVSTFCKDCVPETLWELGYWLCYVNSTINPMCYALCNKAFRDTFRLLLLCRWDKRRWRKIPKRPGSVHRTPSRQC
CHO-K1 Ca antag – counter-screen for M1 antagonists: effect in parental CHO-K1 cells | ATP-induced calcium, Fluo-8 fluorescence | inhibition, % at 3 µM | 0.6% of 360,000 active;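 active = inhibition above a per-plate cutoff, the plate's mean sample inhibition plus 3 SD, cut at about 24% in these data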;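 also: 0% = DMSO plus EC80 ATP and 100% = DMSO alone without ATP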
M1 PAM parental – nonselective activator or artifact in parental CHO-K1 calcium assay; activation, % at 3 µM; ATP EC20, Fluo-8 calcium fluorescence; 0% at ATP EC20, 100% at ATP max; 0.02% of 360,000 active; AID 602247;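 active = activation above the run cutoff, the mean activation of all test compounds plus 3 SD, cut at about 40% in these data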;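 also: peak over basal fluorescence ratio in a 140 s read after ATP addition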
M1 ag parental – counter-screen for M1 agonists: effect in parental CHO-K1 cells. Fluo-8 calcium fluorescence; scaled to maximal ATP response, vehicle zero. activation, % at 3 µM. 0.48% of 360,000 active. AID 602248; in the data active = activation above about 15%;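 also: untransfected CHO-K1 host cells lacking M1 receptor as counterscreen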
CHRM1 agonist – human M1 muscarinic receptor agonism; P11229; CHO-K1 hM1, Fluo-8 calcium fluorescence, agonist mode; 0% DMSO, 100% acetylcholine EC100; activation, % at 3 µM; 0.33% of 360,000 active; AID 588814;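 active = activation above the run's mean compound activation plus 3 SD, cut at about 16% in these data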;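 also: peak over basal fluorescence ratio within a 140 s kinetic read after compound addition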
CHRM1 antagonist – human CHRM1 antagonism; inhibition, % at 3 µM; P11229; CHO-K1 hM1, Fluo-8 calcium fluorescence, ACh EC80 antagonist; 1.3% of 360,000 active; AID 588852;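 active = percent inhibition above its own plate's cutoff, namely the mean of that plate's compound wells plus 3 SD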;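 also: peak over basal fluorescence ratio during 140 s after agonist addition; 0% = ACh EC80 plus DMSO and 100% = DMSO alone without agonist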
The depositor's hits bear a star.

For COc1ccc(-c2c(C(=O)c3ccccc3)[nH]c(N)c2C(=O)NC2CC2)cc1OC the results were CHO-K1 Ca antag -11.2, M1 PAM parental 11.3 and M1 ag parental 2.2.
O=C1NC(Cc2ccc(O)cc2)c2nc3ccc(F)cc3c(=O)n2-c2cc3ccccc3cc21 (centres undefined) was read as M1 PAM -10.3, CHO-K1 Ca antag 8.6, M1 PAM parental 19.2, M1 ag parental 5.7, CHRM1 agonist -0.7 and CHRM1 antagonist 23.2*.
N#C/C(=C\c1cn(-c2ccccc2)nc1-c1cc2ccccc2o1)c1nc2ccccc2[nH]1 was read as M1 PAM -0.6, CHO-K1 Ca antag 3.6, M1 PAM parental -2.3, M1 ag parental 0.1, CHRM1 agonist -3.6 and CHRM1 antagonist 6.7.
Screening COc1cc(/C=C2\SC(=S)N(NC(=O)c3ccccc3O)C2=O)ccc1O returned M1 PAM -4.9, CHO-K1 Ca antag 2.9, M1 PAM parental 1.6, M1 ag parental 13.0, CHRM1 agonist 20.3* and CHRM1 antagonist 14.4.
CCOC(=O)c1cnc2c(CC)cccc2c1NCCN1CCOCC1 was read as M1 PAM -26.5, CHO-K1 Ca antag 23.1, M1 PAM parental -10.6, M1 ag parental 0.0, CHRM1 agonist -9.2 and CHRM1 antagonist 64.1*.
Screening Cc1ccc(S(=O)(=O)N2CCN(C(=O)COC(=O)c3oc4ccccc4c3C)CC2)cc1 returned M1 PAM 6.6, CHO-K1 Ca antag -1.7, M1 PAM parental -0.6, M1 ag parental 1.1, CHRM1 agonist -2.5 and CHRM1 antagonist -7.5.
CCOc1ccc(/C=C/C(=O)N(C)CC(=O)Nc2cccc(F)c2)cc1OCC was read as M1 PAM 4.9, CHO-K1 Ca antag 6.6, M1 PAM parental -7.9, M1 ag parental 0.1, CHRM1 agonist -4.4 and CHRM1 antagonist -2.5.
For Nc1cc(=O)[nH]c(SCC(=O)c2ccc(O)cc2O)n1 the results were M1 PAM 8.3, CHO-K1 Ca antag -5.4, M1 PAM parental 2.1, M1 ag parental 0.3, CHRM1 agonist 1.4 and CHRM1 antagonist -15.6.
COc1cc(/C=C2/SC(=S)N(CC3CCCO3)C2=O)ccc1O (centres undefined) was read as M1 PAM -5.3, CHO-K1 Ca antag 15.1, M1 PAM parental 4.6, M1 ag parental 18.0*, CHRM1 agonist 14.2 and CHRM1 antagonist 18.6.
Screening CCOC(=O)/C(C#N)=C/c1c(N2CCN(Cc3ccc4c(c3)OCO4)CC2)nc2c(C)cccn2c1=O returned M1 PAM -4.2, CHO-K1 Ca antag -3.2, M1 PAM parental -7.9, M1 ag parental 1.4, CHRM1 agonist -8.3 and CHRM1 antagonist 5.0.
CCOC(=O)C1CCCN(C2CC(=O)N(c3ccc(C(C)C)cc3)C2=O)C1 (centres undefined) was read as M1 PAM -8.1, CHO-K1 Ca antag 11.6, M1 PAM parental -8.8, M1 ag parental 0.7, CHRM1 agonist 17.5* and CHRM1 antagonist 7.3.
O=C(C1CCCCC1)N1C[C@@H](O)[C@H](n2cc(-c3ccc(F)cc3)nn2)C[C@@H]1c1ccccc1 was read as M1 PAM 1.9, CHO-K1 Ca antag 3.0, M1 PAM parental 10.0, M1 ag parental -0.1, CHRM1 agonist -0.8 and CHRM1 antagonist -0.8.
`COc1ccc(CCN2CCCn3c2nc2c3c(=O)n(CC(C)C)c(=O)n2C)cc1OC` gave M1 PAM -10.6, CHO-K1 Ca antag 1.4, M1 PAM parental -4.5, M1 ag parental 12.9, CHRM1 agonist -3.6 and CHRM1 antagonist 5.4.
`Brc1cccc(-c2cnc3n2CCCCC3)c1` gave M1 PAM -18.7, CHO-K1 Ca antag -6.5, M1 PAM parental 10.9, M1 ag parental 5.1, CHRM1 agonist -3.8 and CHRM1 antagonist 48.3*.
`CCOC(=O)Cc1csc(SCC(=O)Nc2cc(Cl)ccc2Oc2ccccc2)n1` gave M1 PAM -11.4, CHO-K1 Ca antag 28.6*, M1 PAM parental 1.1, M1 ag parental 7.0, CHRM1 agonist -2.2 and CHRM1 antagonist 28.7.
For Cc1nn(-c2ccccc2)c(C)c1C(=O)OCC(=O)N(C)C1CCS(=O)(=O)C1 (centres undefined) the results were M1 PAM 6.2, CHO-K1 Ca antag 2.0, M1 PAM parental 2.4, M1 ag parental 0.1, CHRM1 agonist -10.9 and CHRM1 antagonist -3.6.
